Screens from PubChem BioAssay.
This is a sample that favours compounds with a hit; in the whole collection about 1.3% have one here.
VHR inh abs: VHR1 phosphatase inhibitors, primary screen, biochemical, absorbance, uHTS. Dual specificity protein phosphatase 3 (Homo sapiens), P51452. AID 1654, 2009. inhibition, % at 13.3 µM. 290,000 tested, 0.52% active. recombinant VHR phosphatase, pNPP absorbance; in the data active = inhibition above about 50%
Target sequence (P51452 whole entry, looked up): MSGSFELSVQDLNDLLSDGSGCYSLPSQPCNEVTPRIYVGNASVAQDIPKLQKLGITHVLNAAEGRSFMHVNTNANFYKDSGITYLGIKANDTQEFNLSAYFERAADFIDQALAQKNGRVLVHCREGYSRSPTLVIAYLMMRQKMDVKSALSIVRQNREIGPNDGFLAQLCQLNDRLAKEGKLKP
Mtb hypoxia rep: PubChem AID 1159583 | M. tuberculosis hypoxia-regulated fluorescent reporter, fluorescence | fluorescence inhibition, % (concentration not given with the values) | 300,000 tested, 0.1% active; in the data active = fluorescence inhibition mostly above about 23%, no sharp cut-off; inactive = mostly below about 17%
PriA SSB inh: inhibitors of Klebsiella pneumoniae PriA binding to SSB C-terminal tail, primary screen, biochemical, AlphaScreen. 430,000 tested, 0.6% active. inhibition, % at 33 µM. AID 1272365, 2023. PriA–SSB C-terminal tail interaction (Klebsiella pneumoniae). AlphaScreen SSBct-PriA binding, biotinylated peptide; in the data active = inhibition mostly above about 37%, no sharp cut-off; inactive = mostly below about 20%;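 note: plate controls were negative control peptide for no effect and reference peptide for full effect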
SARS 3CLpro inh: SARS-CoV 3CLpro protease inhibitors, primary screen, biochemical, quenched FRET | inhibition, % at 6 µM | recombinant SARS-CoV 3CLpro, quenched FRET peptide cleavage | 290,000 tested, 0.14% active | Replicase polyprotein 1ab (Severe acute respiratory syndrome coronavirus), P0C6X7; in the data active = inhibition above about 12%
CCHFV vOTU inh: CCHFV vOTU protease inhibitors, primary screen, biochemical, Pep-AMC substrate, fluorescence | 370,000 tested, 0.55% active | inhibition, % at 11.5 µM | Crimean-Congo hemorrhagic fever virus L polyprotein viral ovarian tumor (vOTU) protease … | AID 651958, 2012; in the data active = inhibition above about 30%; note: 0% = vehicle wells with enzyme and 100% = no enzyme wells
Starred values were filed as active, the others as inactive; nt = no result shown; ! = not confirmed by another sample.

SMILES	VHR inh abs	Mtb hypoxia rep	PriA SSB inh	SARS 3CLpro inh	CCHFV vOTU inh
Cc1ccc(-c2nnc(SCC(=O)Nc3ccc4c(c3)oc3ccccc34)n2C)c(Cl)c1	59*	-13	-1	5	-2
C/C(=N\NC(=O)c1cc(C)nc2ccccc12)c1ccccn1	nt	nt	nt	nt	7
O/N=C1/CCc2cccc3cccc1c23	29	nt	nt	2	-9
COc1cc2c(cc1OC)C(C)N(C(=O)c1sccc1C)CC2 (stereo not given)	52*	4	2	-2	1
O=C(CSc1ncc(-c2ccc(Cl)c(Cl)c2)n1-c1ccc(OC(F)F)cc1)N1CCCC1	nt	nt	38*	nt	nt
O=C(NC=NOCc1cccc(C(F)(F)F)c1)N1OC[C@@H]2COc3ccc4ccccc4c3[C@@H]21	nt	nt	45*	nt	nt
Cc1ccc2nc(NC(=O)CCNS(=O)(=O)c3cccs3)sc2c1	14	4	-14	-2	0
Cn1c(SCC(=O)Nc2ccccc2F)nnc1-c1cccs1	54*	-6	-16	-3	16
CCOCCCNC(=O)c1cc2cc3cc(OC)ccc3nc2o1	53*	6	-15	-2	-95
Cc1ccccc1NC(=S)N/N=C1\CC(C)(C)Oc2ccc(O)cc21	10	nt	nt	5	-3
C[C@@H]1CN(c2c(F)c(N)c3c(=O)c(C(=O)O)cn(C4CC4)c3c2F)C[C@H](C)N1	26	nt	nt	3	nt
COc1ccccc1CCn1cnc(-c2ccc(F)cc2)c1CC(C)C	nt	nt	nt	nt	27
NC(=O)c1ccccc1OCC#CCNC(=O)c1ccno1	nt	nt	-12	nt	nt
CCNC(=O)N1CCN(c2ccc(N3CCN(C(=O)NCC)[C@H](C)C3)c(C)c2)[C@H](C)C1	nt	nt	nt	nt	10
CS(=O)(=O)C1CCN(C(=O)Cc2ccc(F)cc2)C1 (stereo not given)	nt	nt	-23	nt	nt
O=[N+]([O-])c1ccc(O)c(CSc2nnnn2-c2ccccc2)c1	-4	-3	99*	3	-4
Cc1ccc(N=Cc2ccc(N(C)C)cc2)cc1	10	nt	3	4	10
Cc1ccc(-c2csc(NC(=O)c3cccc([N+](=O)[O-])c3C(=O)O)n2)cc1	-7	-2	-14	10	-9
CCCNS(=O)(=O)c1ccc(CCC(=O)Nc2cc(Cl)ccc2Oc2ccccc2)cc1	35	14	-12	3	2
O=C(c1cccc(F)c1)N1CCN(c2cc(N3CCCCC3)c(F)cc2[N+](=O)[O-])CC1	-4	1	42*	0	4
Cc1cc(C)n(CC(O)COc2ccccc2[N+](=O)[O-])n1 (stereo not given)	56*	1	-8	1	11
CC(O)(CCc1ccccc1)CNC(=O)C1CCC1 (stereo not given)	nt	nt	6	nt	nt
Cn1cccc1Cc1nnc(SCC(=O)Nc2ccc3c(c2)OCCO3)n1-c1ccc(Cl)cc1	nt	nt	80*	nt	nt
O=C(N/N=C/c1ccc[nH]1)c1ccccc1OCc1ccccc1Cl	57*	nt	nt	8	3
O=C(c1ccc(Cn2ccnc2)cc1)N1CCCC[C@H](c2ccc(F)cc2)C1	nt	nt	32*	nt	nt
SMILES	VHR inh abs	Mtb hypoxia rep	PriA SSB inh	SARS 3CLpro inh	CCHFV vOTU inh
CCOc1ccc(CC(=O)Nc2nc3c(OC)ccc(C)c3s2)cc1	nt	nt	2	nt	nt
N#Cc1nc(Cc2ccccc2)oc1N1CCC(C(N)=O)CC1	4	9	-8	-6	4
O=C(COc1ccc(Cl)cc1Cl)NCCCCN1CCO[C@H](c2ccccc2)C1	nt	nt	-5	nt	nt
COc1ccc(-c2nn(CC(=O)Nc3ccc(Cl)c(Cl)c3)c(=O)c3ccccc23)cc1	52*	nt	-9	3	9
CC1CCc2c(sc(Nc3nc4c(F)cccc4s3)c2C(N)=O)C1 (stereo not given)	7	8	51*!	-1	8
O=C(NCCCn1nc(-c2ccc(F)cc2)ccc1=O)c1cccs1	nt	nt	-10	nt	nt
CCOc1ccc2ncc(C#N)c(Nc3ccc(C(C)C)cc3)c2c1	nt	nt	-56	nt	nt
Cc1ccc(C(=O)c2no[n+]([O-])c2C(=O)c2ccc(C)cc2)cc1	54*	7	14	5	18
Cn1cc(C(=O)NCC#CCOc2cccc(C(F)(F)F)c2)nn1	nt	nt	-35	nt	nt
NNc1nc(-c2ccccn2)nc2c1CCC2	nt	nt	165*	nt	nt
NC(=Nc1nc(CSc2ccc(Cl)cc2)cc(=O)[nH]1)Nc1ccccc1C(F)(F)F	nt	nt	11	nt	nt
Cc1cc(C(=O)Nc2nc3c(C(C)C)cccc3s2)no1	nt	nt	-3	nt	nt
CCCC(=O)OCC(=O)Nc1ccc(Cl)cc1[N+](=O)[O-]	nt	nt	78*	nt	nt
O=[N+]([O-])c1nn(-c2ccccc2)n(O)c1=NC1CCN(Cc2ccccc2)CC1	17	nt	-5	-4	-5
Cc1ccc2nc(NC(=O)c3ccc(NS(=O)(=O)c4cccs4)cc3)sc2c1	56*	-6	-2	5	-1
Cc1ccccc1C(=O)NC1CCN(Cc2ccccc2)CC1	0	4	5	2	8
CCCN1CCCc2cc(CCNS(=O)(=O)CCC)ccc21	nt	nt	112*	nt	nt
CCC1(CC)SC(=N)NC1=O	nt	nt	-6	nt	nt
O=C(CSCC(=O)N1CCCc2ccccc21)Nc1nc(-c2ccc(Cl)s2)cs1	nt	nt	4	nt	nt
COc1ccc(-c2c(C#Cc3ccc(N(C)C)cc3)c3ccccc3n2C)cc1	nt	nt	78*	nt	2
c1ccc(Cn2nnc3c(N4CCN(Cc5ccc6c(c5)OCO6)CC4)ncnc32)cc1	51*	1	-1	1	-14
O=C(CN1CCC2(CC1)N=C(c1cccc(F)c1)C(=O)N2)Nc1cccc(C(F)(F)F)c1	nt	nt	-1	nt	nt
O=C(N/N=C/C=C\c1ccccc1[N+](=O)[O-])c1cc(-c2ccc3ccccc3c2)n[nH]1	52*	nt	nt	-2	-4
COc1ccc2[nH]c3nc(SCC(=O)NNC(=O)c4ccc(OC)c(OC)c4)nnc3c2c1	32	-4	-5	5	-5
Cn1c(=O)c2c(SCC(=O)N3CCCCC3)nc(-c3ccccc3Cl)nc2n(C)c1=O	nt	nt	-26	nt	nt
SMILES	VHR inh abs	Mtb hypoxia rep	PriA SSB inh	SARS 3CLpro inh	CCHFV vOTU inh
O=C(NCCn1ncc2c(=O)n(Cc3cccc(Cl)c3)cnc21)c1c(F)cccc1F	nt	nt	9	nt	nt
Nn1cnnc1NN=Cc1ccc(-c2ccccc2[N+](=O)[O-])o1	nt	-6	-13	nt	nt
Cc1ccc(C(=O)NC(CCc2ccccc2)C(=O)O)cc1 (stereo not given)	nt	-1	-6	nt	-4
CC1CCCC(C)N1C(=O)c1ccc(CS(=O)(=O)c2ccccc2)cc1 (stereo not given)	53*	0	0	-1	-9
CCOC(=O)c1c(C)n(Cc2ccccc2)c2ccc(OCC(O)Cn3nc(C)nc3C)cc12 (stereo not given)	-23	6	104*	-2	10
CCN1CCN(C(=S)c2ccc(Br)cc2)CC1	52*	7	-20	-5	-4
O=S(=O)(CCOc1ccccc1)NCc1cncc(-c2ccsc2)c1	nt	nt	-5	nt	nt
CCN(CC)CCCC(C)NC(=O)c1c(NC(=O)c2ccccc2)sc2c1CCCC2 (stereo not given)	54*	9	-8	2	5
CCC(=O)OCC(=O)Nc1cc(C)c(C)cc1[N+](=O)[O-]	51*	1	11	-4	2
